# Source: paper PMC5540273 (PLoS ONE, 2017)
# System: SRPK3
# Conditions: concentration: 1 μM, replicates: in singlicate; n = 1
# 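Note: KINOMEscan kinase panel screen.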
row,SMILES,%Inh
1,CCn1c(-c2nonc2N)nc2c(C#CC(C)(C)O)nc(OC[C@H](N)c3ccccc3)cc21 [GSK943949],24%
2,Cc1cccc(NC(=O)Nc2ccc(Oc3ncnc4ccn(C)c34)cc2)c1,0%
3,O=C(Nc1cccc(Oc2ccc3nc(NC(=O)C4CC4)cn3n2)c1)c1ccccc1C(F)(F)F,48%
4,O=C(Nc1ccccc1F)NC1CCN(c2ccnc(Nc3ccc(F)cc3)n2)CC1 [GSK1379800],0%
5,NCCCC(NC(=O)c1cc(Br)c(-c2ccnc3[nH]ccc23)s1)c1ccccc1.O=C(O)C(F)(F)F.O=C(O)C(F)(F)F (centres unmarked) [GSK1287544],57%
6,COc1cccc(C(=O)Nc2cccc(Oc3ccc4nc(NC(=O)C5CC5)cn4n3)c2)c1,0%
7,COC(=O)Nc1nc2cc(Oc3ccc(NC(=O)Nc4cc(C(F)(F)F)ccc4F)cn3)ccc2[nH]1.Cl.Cl [GW681170],0%
8,Cc1ccc(C(=O)Nc2ccc(Nc3ccnc4cc(-c5nccs5)ccc34)cc2O)cc1.Cl [GW494702],13%
9,CCc1ccc(-c2ccc3c(c2)-c2c(cnn2C)S(=O)(=O)N3C)cc1,18%
10,CN(C)S(=O)(=O)c1cc(-c2ccc3nccc(-c4cccc(S(N)(=O)=O)c4)c3c2)cnc1N [GSK1669921],19%
11,COc1cccc(NC(=O)NC2CCN(c3ccnc(Nc4cc(OC)c(OC)c(OC)c4)n3)C2)c1 (centres unmarked) [GSK1379763],0%
12,O=c1[nH]cc(-c2ccc(N3CCOCC3)cc2)c2sc(-c3cn[nH]c3)cc12 [GSK2276055],0%
13,COc1cc(Nc2nccc(N3CCC(NC(=O)Nc4cccc(C(C)=O)c4)C3)n2)cc(OC)c1OC (centres unmarked) [GSK1379753],0%
14,CN1CCN(CCCNc2nccc(-c3c(-c4ccc(F)cc4)nn4cc(C(F)(F)F)ccc34)n2)CC1 [GW621581],16%
15,c1ccc(-c2cnc3nccnn23)cc1 [AH20685],0%
16,Cc1ccc(C(=O)N2CC[C@@H](O)C2)cc1-n1c(C)cc(OCc2ccc(F)cc2F)c(Br)c1=O,0%

row,SMILES,%Inh
1,C[C@@H](Oc1cc(-n2cnc3cc(-c4ccnc(NCCS(C)(=O)=O)c4)ccc32)sc1C(N)=O)c1ccccc1Cl [GSK907232],82%
2,Cl.c1ccc(-c2ccc3c(Nc4ccc5[nH]ncc5c4)ccnc3c2)nc1 [GW440137],0%
3,Oc1cc(Nc2ccnc3cc(I)ccc23)ccc1F [GW552771],9%
4,Nc1n[nH]c2cnc(-c3ccccc3)cc12 [SB-642124],24%
5,COc1cc(Nc2nccc(N3CCC(NC(=O)c4cc5ccccc5s4)C3)n2)cc(OC)c1OC (centres unmarked) [GSK1379760],22%
6,C[C@@H]1CC[C@@H](C(=O)Nc2ccccc2)CN1c1cc(-c2ccc3c(N)n[nH]c3c2)nc(N)n1 [GSK2286062],0%
7,Nc1ncc(-c2cccnc2)c2scc(-c3ccc4c(c3)CCN4C(=O)Cc3ccccc3)c12 [GSK683281],28%
8,Cc1ccc(F)c(C(=O)Nc2cccc(-c3nn4ccccc4c3-c3ccnc(Nc4cccc(F)c4)n3)c2)c1F [GSK361061],25%
9,O=C(Nc1cccc(-c2nn3ncccc3c2-c2ccnc(Nc3ccccc3)n2)c1)c1c(F)cccc1F [GSK198271],0%
10,CC(C)c1nc(-c2cccc(NS(=O)(=O)c3c(F)cccc3F)c2F)c(-c2ccnc(Nc3ccc(N4CCOCC4)nc3)n2)s1 [GSK2008607],0%
11,COc1cc(Nc2ncc3c(C)nc(-c4cc5ccccc5[nH]4)n3n2)cc(OC)c1OC [GW869516],19%
12,COCCOCCOc1cc2ncc3c4ccc(C#N)cc4[nH]c3c2cc1OC,27%
13,O=C(O)C(F)(F)F.O=C(O)C(F)(F)F.O=c1[nH]ccc2nc(N[C@@H]3CCCNC3)nc(Nc3ccc(S(=O)(=O)N4CCOCC4)cc3)c12 [GSK2177277],95.2%
14,Cc1cccc(Nc2nc(N[C@H]3CCNC3)ncc2C(N)=O)c1.Cl [GSK2197149],76%
15,COc1cc(Nc2nccc(-c3c(-c4cccc(NC(=O)c5c(F)cccc5F)c4)nn4ncccc34)n2)cc(OC)c1OC [GSK327238],0%
16,O=C(Nc1n[nH]c2cc(-c3ccoc3)ccc12)C1CC1 [SB-738481],37%
